{"source": "ChEMBL document CHEMBL3988442", "about": "“University of Dundee, Small-Polar-MMV Screening Library” (2021)", "note": "Hit rate of the full screen: of about 48,000 compounds, about 13,000 (27%) showed an effect of 50% or more. Some of the results follow.", "data": [{"tested_on": "Wolbachia pipientis", "assay": "Anti-Wolbachia Cell-Based Screen", "type": "functional", "parameters": "scale not given: in the data most compounds retested in dose-response had high values", "details": "5 µM", "units": {"Percent Effect": "%"}, "values": [{"molecule": "CC(C)c1nc(C2CCCN(C(=O)c3ccc4[nH]cnc4c3)C2)no1", "note": "(centres undefined)", "Percent Effect": 1.919}, {"molecule": "Cc1cccc(CN(Cc2cccnc2)C2CC(C)(C)NC(C)(C)C2)n1.O=C(O)CC(O)(CC(=O)O)C(=O)O", "Percent Effect": 68.09}, {"molecule": "CNCc1ccc([C@@H]2CN(C)C[C@H]2C(N)=O)cc1.Cl", "Percent Effect": 68.94}, {"molecule": "CCN(Cc1noc(C(C)(C)C)n1)Cc1ccc(C#N)cc1F", "Percent Effect": -6.556}, {"molecule": "COCCOCC(=O)N1CCC(O)(c2ccc3nc(C)ccc3c2)CC1", "Percent Effect": 1.515}, {"molecule": "Cc1csc(C2(NC(=O)NCCN3CCOCC3)CCC2)n1", "Percent Effect": -15.32}, {"molecule": "N#Cc1ccc(CN(CC(N)=O)C2CCCC2)c(Br)c1", "Percent Effect": -1.736}, {"molecule": "c1cnc(N2CCC(c3csc(Nc4cnccn4)n3)CC2)nc1", "Percent Effect": 101.3}, {"molecule": "CN(Cc1nnc(C2CC2)n1C)C1CCN(Cc2ccon2)C1", "note": "(centres undefined)", "Percent Effect": -8.64}, {"molecule": "O=C(O)C(F)(F)F.O=S(=O)(c1cccs1)N1CC[C@H]2[C@H]1CCN2CC1CC1", "Percent Effect": -12.79}, {"molecule": "O=C(CCNC(=O)c1ccoc1)NCc1ccccc1F", "Percent Effect": 0.6342}, {"molecule": "Cn1cc(CNC2CCOCC2)c(-c2cc3ccccc3o2)n1", "Percent Effect": 2.257}, {"molecule": "CCCN1CC(C(=O)Nc2ccccn2)CC1=O", "note": "(centres undefined)", "Percent Effect": -15.01}, {"molecule": "CC(C)c1nc(C2CCCN2CC(=O)Nc2ccc(Cl)cn2)no1", "note": "(centres undefined)", "Percent Effect": -4.076}, {"molecule": "CCOCC1CCN(C(=O)C(c2c(F)cccc2F)N(C)C)CC1", "note": "(centres undefined)", "Percent Effect": -13.66}, {"molecule": "COc1ccc(CN2CCCC(N3CCCC3)C2)cc1Cn1cncn1", "note": "(centres undefined)", "Percent Effect": 15.57}, {"molecule": "CS(=O)(=O)NC1CCN(C(=O)NCc2cccnc2)CC1", "Percent Effect": 127.5}, {"molecule": "CCn1nc(C)c2nc(C(C)C)nc(NCCOC)c21", "Percent Effect": -9.329}, {"molecule": "Cn1ccc(CN2CCC3(CC2)CC(Nc2cnccn2)CO3)n1.O=C(O)C(F)(F)F", "note": "(centres undefined)", "Percent Effect": 4.568}, {"molecule": "CN(CCN1CCCC1=O)S(=O)(=O)CC1CCCC1", "Percent Effect": -3.28}, {"molecule": "CC(=O)c1cnc(NCCN2CCCC(c3ccccc3)C2)nc1C", "note": "(centres undefined)", "Percent Effect": 111.1}, {"molecule": "Cc1n[nH]c(SCC(=O)N[C@@H](C)C(N)=O)n1", "Percent Effect": -9.569}, {"molecule": "Cc1ccc(-c2ccnc(NC(C)c3n[nH]c(=O)[nH]3)n2)c(C)n1", "note": "(centres undefined)", "Percent Effect": 6.558}, {"molecule": "Cc1cc(C)c(CNC(=O)N2CCCC2C(N)=O)c(=O)[nH]1", "note": "(centres undefined)", "Percent Effect": 4.239}, {"molecule": "O=C(c1ccccc1)N1CCN(C2CCc3ccc(F)cc32)CC1", "note": "(centres undefined)", "Percent Effect": -8.707}, {"molecule": "CN(C)S(=O)(=O)c1ccc(CNC(=O)C2CC(=O)N(C(C)(C)C)C2)cc1", "note": "(centres undefined)", "Percent Effect": 129.4}, {"molecule": "O=C(NC1CCCCNC1=O)c1cc2ccccc2[nH]c1=O", "note": "(centres undefined)", "Percent Effect": 20.65}, {"molecule": "Cc1cccn2cc(CN3CCCC(c4noc(C5CC5)n4)C3)nc12", "note": "(centres undefined)", "Percent Effect": -10.66}, {"molecule": "N#Cc1cccc(C(=O)N2CC(c3nc(-c4ccc[nH]c4=O)no3)C2)c1", "Percent Effect": 9.318}, {"molecule": "C[C@@H]1CN(S(=O)(=O)N2CCOCC2)C[C@@]1(O)C1CC1", "Percent Effect": 13.89}, {"molecule": "Cc1ccsc1CN(C)C(=O)c1ccc(N2CCOCC2)c(F)c1", "Percent Effect": 8.665}, {"molecule": "OCc1ccc(CN2CCC(n3cc(C4CCCCC4)nn3)CC2)o1", "Percent Effect": 0.3058}, {"molecule": "Cc1cnn(CC2CCCN2Cc2nccn2CC(F)(F)F)c1", "note": "(centres undefined)", "Percent Effect": 129.3}, {"molecule": "CC(=O)N(C)Cc1ccccc1NCc1c(C)cccc1C", "Percent Effect": -18.14}]}]}
